Only some compounds are listed: those with a hit (about 19% of all), similar ones and a draw of the others.
HT1080-NT tox: kills 2HG-producing HT-1080-NT fibrosarcoma cells; actives 1.6% (n = 360,000); HT-1080-NT fibrosarcoma viability, CellTiter-Glo ATP luminescence, 48 h; Potency, µM (highest dose often 46.1 µM), inactives show top-dose activity, negative = less viability, most hits filed as cytotoxic;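 also: NT is the 2HG producing partner of a matched IDH1 knockdown line; potency is read from the fitted curve at half-maximal effect; 0% = DMSO-treated cells and -100% = media-only wells without cells; nearly all actives have a fitted effect of over 55% in size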
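Fibrosarcoma NT cells, 750 per well in 5% FBS RPMI, were exposed to compound for 48 hours. Viability: CellTiter-Glo luminescence.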
HT1080 IDH1KD tx: toxicity to HT-1080 IDH1 knockdown cells (counter line); HT-1080 IDH1 knockdown viability, ATP luminescence, 48 h; Potency, µM (top dose mostly 46.1 µM), for inactives: at the highest dose activity, negative = toxicity, usual class: cytotoxic; actives 2% (n = 360,000);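 also: potency is read from the fitted curve at half-maximal effect; 0% = DMSO wells and -100% = cell-free medium wells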
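HT-1080-IDH1KD cells (IDH1 knocked down), 750/well in RPMI with 5% FBS, treated with compound 48 h at 37 degrees C. Viability by CellTiter-Glo luminescence, normalised to DMSO and no-cell wells; concentration-response curves classed.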
DT40 TDP1 no CPT: qHTS for Inhibitors of human tyrosyl-DNA phosphodiesterase 1 (TDP1): qHTS in cells in absence of CPT; actives 15% (n = 420,000); Potency, µM (top dose mostly 46.2 µM), for inactives: top-dose activity change, negative = growth inhibition, most hits filed as inhibitors; DT40 Tdp1-/- hTDP1 cells, no CPT, ATP luminescence, 48 h; also: potency is read from the fitted curve at half-maximal effect; nearly all actives have a fitted effect of over 55% in size
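Growth of hTDP1-complemented DT40 Tdp1-knockout cells is measured by ATP luminescence after at least 48 hr compound exposure at 37 °C, with DMSO substituting for the 20 nM CPT used in the parallel screen.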
ELG1 repair inh: ELG1-dependent DNA repair inhibition. actives 2.3% (n = 330,000). HEK293T ELG1-luciferase reporter, luminescence, 16 h; DNA damage induced by 5-fluorouridine. Potency, µM (titrated, usually from 46.1 µM), inactives show at the top dose activity change, negative = inhibition, actives largely listed as inhibitors; also: potency is read from the fitted curve at half-maximal effect; nearly all actives have a fitted effect of over 55% in size
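Luminescence from the luciferase reporter, measured 30 min after ONE-Glo reagent at room temperature, was the read-out. Beforehand, 2,000 cells per well were exposed for 16 hr at 37 °C to 5-fluorouridine together with compound or vehicle.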
IL-1B inflam inh: blocks inflammasome-driven IL-1 beta release. actives 4.7% (n = 360,000). activity change, % at 57.5 µM. THP-1 LPS/ATP IL-1B secretion, AlphaLISA, 16 h; hits give low values; in the data active = activity change below about -50%; inconclusive = mostly about -30% to -49%
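Secreted IL-1B measured by AlphaLISA bead assay after 16 h compound exposure of THP-1 cells; compounds (final up to 57.5 uM) added 1 h before LPS (250 ng/mL) and ATP (1.25 mM) stimulation; lower signal means less secretion.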
DT40 TDP1 CPT: growth inhibition of DT40 Tdp1-/-;hTDP1 cells with camptothecin (screen for TDP1 inhibitors); actives 12% (n = 420,000); Potency, µM (titrated, usually from 46.2 µM), for inactives: at the highest dose activity change, negative = growth inhibition, actives largely listed as inhibitors; chicken DT40 Tdp1-/-;hTDP1 cells + 20 nM CPT, ATP luminescence, 48 h; also: potency is read from the fitted curve at half-maximal effect; nearly all actives have a fitted effect of over 55% in size
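Cell growth measured by CellTiter-Glo luminescence after a minimum 48 h, 37 C compound exposure with 20 nM CPT in Tdp1-knockout DT40 cells stably expressing hTDP1, seeded 400/well; qHTS titration format.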
Numbers without * were called inactive; ? = inconclusive; / = no result shown; [ ] = another dose, or the depositor's remark. Unless noted, calls follow the shape of the dose curve; as a rule, active = well fitted curve in the direction sought with a large enough effect; inconclusive = small, poorly fitted or top-dose-only effect, or another doubt; inactive = no such curve, though single readings can be large; an effect the other way counts as inactive or inconclusive. Unless noted, % is scaled to controls: 0 for no effect and ±100 for the full control effect.

SMILES	HT1080-NT tox	HT1080 IDH1KD tx	DT40 TDP1 no CPT	ELG1 repair inh	IL-1B inflam inh	DT40 TDP1 CPT
O=C(CCC1CCCCC1)NCCN1C2=NC[C@@H](Cc3ccccc3)N2C[C@H]1Cc1ccc(O)cc1	-17.6%	-16.5%	16.4µM*	-2.5%	0.0	16.4µM*
O=C(c1cc(C(F)(F)F)cc(C(F)(F)F)c1)N1CCC2(CC1)CN(c1ccccn1)C2	/	/	5.17µM*	/	/	4.61µM*
Cc1ccc(OCC(=O)NCCCNC(=O)c2ccncc2)cc1C	-10.1%	3.6%	-13.4%	2.7%	21.4	1.6%
CC1=CC2=NC(=O)/C(=C/c3cccn3Cc3ccccc3)C(=N)N2O1	?	?	?	-8.9%	26.0	18.6%
CCOc1ccc(-c2nnc(SCC(=O)NC3CCCCC3)nc2-c2ccc(OCC)c(OC)c2)cc1OC	/	/	-27.1%	/	/	-6.0%
c1ccc(C2CCC(N3CCN(c4ccccc4)CC3)CC2)cc1 (stereo not given)	-2.0%	-23.5%	?	9.1%	-17.8	?
O=C(O)c1cc(-c2ccccc2)nn1Cc1ccccc1	/	/	-18.8%	/	/	6.7%
CCOc1ccc(NC(=O)Cc2ccc(S(=O)(=O)N3CCCCC3)cc2)cc1OCC	-0.9%	-6.5%	?	?	9.2	?
COc1cc(/C=N/N=C2/NC(=O)C(CC(=O)O)S2)ccc1OCc1ccc(Cl)cc1 (stereo not given)	9.8%	10.3%	-0.7%	?	15.0	-1.0%
N#Cc1c(Nc2cccc(F)c2)sc2c(O)cc(=O)[nH]c12	-0.9%	6.0%	-14.0%	-0.4%	-5.4	-5.9%
Cc1ccc2nc(NC(=O)COC(=O)c3ccccn3)sc2c1	16.8%	14.4%	-6.8%	?	0.3	-2.6%
O=C(Cn1nnc(-c2ccccc2)n1)c1ccccc1	-1.6%	2.4%	-25.6%	?	8.1	-23.7%
CCOC(=O)C1(Cc2cccc(F)c2)CCN(C(=O)Cn2cnnn2)CC1	-0.3%	2.7%	-20.7%	-14.6%	8.9	-0.5%
COC(=O)c1sccc1S(=O)(=O)N(CC(=O)Nc1cccc(C)c1C)c1ccc(C)c(C)c1	/	/	23.1µM*	/	/	20.6µM*
O=C1OC(c2ccco2)=N/C1=C\c1ccc(-c2cccc(C(F)(F)F)c2)o1	-1.3%	-3.5%	23.1µM*	12.9%	0.5	?
CC(C)CCn1c2ccccc2c2cc(CC(N)=O)ccc21	-1.7%	?	23.1µM*	2.2%	-11.2	?
O=C(Nc1ncccc1O)c1ccc2c(c1)OCCO2	-8.6%	-3.0%	14.6µM*	?	11.5	23.1µM*
Cc1ccc(C)c(NC(=O)C(Cc2ccccc2)n2cccc2)c1 (stereo not given)	/	/	16.4µM*	/	/	?
Cc1cc(C)nc(Nc2nc(=O)c3ccccc3s2)n1	10.4%	18.7%	20.6µM*	?	-16.3	?
CCCC(C)C(=O)Nc1nc(C)c(-c2csc(Nc3ccc(Cl)cc3)n2)s1 (stereo not given)	0.0%	-8.1%	25.9µM*	?	-2.8	?
CCC(O)C1CCN(Cc2cn(Cc3ccccc3)nc2-c2cc3ccccc3o2)CC1 (stereo not given)	?	-18.3%	?	?	124.2	?
CSCC(O)Cn1ncc2ccccc2c1=O (stereo not given)	3.3%	7.1%	-0.1%	?	-13.1	-4.8%
COc1ccc(NC(=S)Nc2ccc(C)c(S(=O)(=O)N3CCCCC3)c2)cc1	/	/	/	-14.5%	/	/

Screening results as filed in PubChem BioAssay.
